# How the values were obtained:
# Assay in all cases: DAPPL (digital affinity profiling via proximity ligation, sequencing); 10 mM Tris-HCl pH 7.5, 50 mM NaCl, 1 mM DTT, 4% glycerol, room temperature, 30 min; GST-TFs on glutathione beads, 16-mer random dsDNA library, 0.1% formaldehyde crosslink after washing; high values mean tight binding
# FEV = target: T1, FEV (Homo sapiens, UniProt Q99581 1-238); conditions: protein: recombinant; tags: N-terminal GST; dsDNA, one strand shown
# T1 sequence: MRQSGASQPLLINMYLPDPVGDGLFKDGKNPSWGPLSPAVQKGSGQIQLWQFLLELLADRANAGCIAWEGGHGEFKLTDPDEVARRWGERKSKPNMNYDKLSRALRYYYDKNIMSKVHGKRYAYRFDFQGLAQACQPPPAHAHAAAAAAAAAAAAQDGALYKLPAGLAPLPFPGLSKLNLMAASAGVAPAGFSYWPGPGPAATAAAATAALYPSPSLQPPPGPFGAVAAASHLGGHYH
# Summary of the method: (§1)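 Binding signal is each hexamer's read frequency for a factor divided by its frequency in the tag-only sample. The factors were GST-fused human transcription factors from yeast, captured on glutathione beads, DNA-barcoded and pooled with that sample. Pools were incubated with 200 nmole of a random double-stranded 16-mer DNA library in Tris/NaCl/DTT/glycerol buffer at room temperature for 30 min, then washed, crosslinked with 0.1% formaldehyde, proximity-ligated with BsaI/T4 ligase (1 h, 37 °C), PCR-amplified and sequenced on an Illumina NextSeq500.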
# ETV5 = ETV5 (Homo sapiens, UniProt P41161 1-510); conditions: protein: recombinant; tags: N-terminal GST; dsDNA, one strand shown
# Sequence of ETV5 (P41161 whole entry): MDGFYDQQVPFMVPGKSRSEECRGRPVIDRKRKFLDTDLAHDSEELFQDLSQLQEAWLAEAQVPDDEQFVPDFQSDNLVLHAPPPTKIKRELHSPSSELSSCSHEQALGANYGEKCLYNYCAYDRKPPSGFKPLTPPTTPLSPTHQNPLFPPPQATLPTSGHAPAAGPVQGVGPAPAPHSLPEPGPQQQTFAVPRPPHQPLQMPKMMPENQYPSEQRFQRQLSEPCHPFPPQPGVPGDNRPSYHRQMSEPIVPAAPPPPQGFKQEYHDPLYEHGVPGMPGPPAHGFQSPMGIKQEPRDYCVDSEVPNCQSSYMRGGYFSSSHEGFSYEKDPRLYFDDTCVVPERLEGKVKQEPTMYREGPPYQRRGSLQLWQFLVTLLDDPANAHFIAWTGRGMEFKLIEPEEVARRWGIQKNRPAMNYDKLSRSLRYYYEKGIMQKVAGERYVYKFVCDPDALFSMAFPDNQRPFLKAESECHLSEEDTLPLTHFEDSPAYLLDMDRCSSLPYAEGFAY
# Summary of the method: as §1
# HSF1 = HSF1 (Homo sapiens, UniProt Q00613 1-529); conditions: protein: recombinant; tags: N-terminal GST; chain copies: 3; dsDNA, one strand shown
# Sequence of HSF1 (Q00613 whole entry): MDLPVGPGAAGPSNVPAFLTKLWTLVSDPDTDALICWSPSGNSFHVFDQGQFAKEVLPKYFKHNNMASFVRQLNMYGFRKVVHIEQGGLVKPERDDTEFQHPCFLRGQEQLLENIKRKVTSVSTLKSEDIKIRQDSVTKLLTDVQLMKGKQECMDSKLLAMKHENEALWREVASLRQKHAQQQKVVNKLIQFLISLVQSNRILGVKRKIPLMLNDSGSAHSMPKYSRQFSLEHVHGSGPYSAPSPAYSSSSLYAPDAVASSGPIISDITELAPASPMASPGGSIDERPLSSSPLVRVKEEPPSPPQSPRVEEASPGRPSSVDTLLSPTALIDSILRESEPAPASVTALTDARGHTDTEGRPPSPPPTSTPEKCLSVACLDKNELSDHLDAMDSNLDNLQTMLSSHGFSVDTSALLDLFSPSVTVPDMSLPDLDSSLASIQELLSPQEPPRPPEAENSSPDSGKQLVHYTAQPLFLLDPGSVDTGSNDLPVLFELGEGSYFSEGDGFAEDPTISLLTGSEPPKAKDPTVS
# Summary of the method: as §1
# SPIC = target: T2, SPIC (Homo sapiens, UniProt Q8N5J4 1-248); conditions: protein: recombinant; tags: N-terminal GST; dsDNA, one strand shown
# T2 sequence: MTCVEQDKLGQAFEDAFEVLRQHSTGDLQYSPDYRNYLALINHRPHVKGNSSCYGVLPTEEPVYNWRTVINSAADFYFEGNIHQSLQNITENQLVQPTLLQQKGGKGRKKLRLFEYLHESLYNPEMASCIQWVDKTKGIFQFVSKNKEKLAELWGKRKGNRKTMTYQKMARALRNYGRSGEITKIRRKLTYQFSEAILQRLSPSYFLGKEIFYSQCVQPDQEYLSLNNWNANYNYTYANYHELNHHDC
# Summary of the method: as §1
# ELF4 = ELF4 (Homo sapiens, UniProt Q99607 1-663); conditions: protein: recombinant; tags: N-terminal GST; dsDNA, one strand shown
# Sequence of ELF4 (Q99607 whole entry): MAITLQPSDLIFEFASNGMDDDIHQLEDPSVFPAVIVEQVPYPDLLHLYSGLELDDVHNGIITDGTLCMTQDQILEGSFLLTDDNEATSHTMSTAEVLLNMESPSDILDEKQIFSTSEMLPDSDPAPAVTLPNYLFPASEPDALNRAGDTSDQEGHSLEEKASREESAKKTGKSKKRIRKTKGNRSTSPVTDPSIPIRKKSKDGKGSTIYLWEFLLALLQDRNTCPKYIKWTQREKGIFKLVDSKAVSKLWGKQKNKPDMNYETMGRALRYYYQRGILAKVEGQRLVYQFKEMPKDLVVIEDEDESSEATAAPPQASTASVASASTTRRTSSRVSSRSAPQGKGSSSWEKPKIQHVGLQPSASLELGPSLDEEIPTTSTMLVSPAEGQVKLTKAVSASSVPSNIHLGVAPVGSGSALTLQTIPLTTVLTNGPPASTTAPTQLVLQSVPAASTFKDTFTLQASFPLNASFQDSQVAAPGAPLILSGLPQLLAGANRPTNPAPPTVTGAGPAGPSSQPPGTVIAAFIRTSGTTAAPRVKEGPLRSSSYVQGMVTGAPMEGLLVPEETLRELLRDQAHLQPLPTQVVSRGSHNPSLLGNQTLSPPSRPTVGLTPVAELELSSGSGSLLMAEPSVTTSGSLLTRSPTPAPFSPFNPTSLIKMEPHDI
# Summary of the method: as §1
# ELK4 = target: T3, ELK4 (Homo sapiens, UniProt P28324-2 1-405); conditions: protein: recombinant; tags: N-terminal GST; dsDNA, one strand shown
# T3 sequence: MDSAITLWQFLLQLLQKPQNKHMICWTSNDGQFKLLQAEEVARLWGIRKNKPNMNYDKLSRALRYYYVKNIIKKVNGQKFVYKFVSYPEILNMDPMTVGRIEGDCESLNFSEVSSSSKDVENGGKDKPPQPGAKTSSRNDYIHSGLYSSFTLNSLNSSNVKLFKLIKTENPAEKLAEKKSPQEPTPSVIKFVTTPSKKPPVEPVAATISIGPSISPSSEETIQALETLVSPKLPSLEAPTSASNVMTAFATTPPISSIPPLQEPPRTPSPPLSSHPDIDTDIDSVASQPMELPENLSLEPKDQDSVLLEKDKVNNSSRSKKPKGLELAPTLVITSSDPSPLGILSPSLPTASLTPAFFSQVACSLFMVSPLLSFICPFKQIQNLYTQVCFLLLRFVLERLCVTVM
# Summary of the method: as §1
# ETV2 = target: T4, ETV2 (Homo sapiens, UniProt O00321 1-342); conditions: protein: recombinant; tags: N-terminal GST; dsDNA, one strand shown
# T4 sequence: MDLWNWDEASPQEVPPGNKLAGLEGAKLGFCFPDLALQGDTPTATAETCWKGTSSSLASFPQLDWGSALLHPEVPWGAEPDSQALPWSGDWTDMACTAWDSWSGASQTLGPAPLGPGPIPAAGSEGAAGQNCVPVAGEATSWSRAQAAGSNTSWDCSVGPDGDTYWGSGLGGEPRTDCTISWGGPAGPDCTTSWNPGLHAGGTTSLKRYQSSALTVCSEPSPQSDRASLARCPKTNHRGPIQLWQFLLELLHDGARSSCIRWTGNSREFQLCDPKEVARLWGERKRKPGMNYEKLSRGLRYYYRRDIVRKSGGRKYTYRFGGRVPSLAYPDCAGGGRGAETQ
# Summary of the method: as §1
# ELF3 = target: T5, ELF3 (Homo sapiens, UniProt P78545 1-371); conditions: protein: recombinant; tags: N-terminal GST; dsDNA, one strand shown
# T5 sequence: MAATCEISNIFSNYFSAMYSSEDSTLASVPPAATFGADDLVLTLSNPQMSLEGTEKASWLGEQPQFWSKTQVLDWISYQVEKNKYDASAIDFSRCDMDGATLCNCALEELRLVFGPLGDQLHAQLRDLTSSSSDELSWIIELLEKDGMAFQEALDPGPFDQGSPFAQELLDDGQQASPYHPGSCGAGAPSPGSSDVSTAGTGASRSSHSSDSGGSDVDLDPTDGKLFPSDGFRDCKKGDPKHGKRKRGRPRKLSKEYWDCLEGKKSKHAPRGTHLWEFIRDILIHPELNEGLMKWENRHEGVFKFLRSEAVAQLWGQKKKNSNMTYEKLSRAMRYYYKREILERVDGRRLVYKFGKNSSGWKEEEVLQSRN
# Summary of the method: as §1
# CRX = CRX (Homo sapiens, UniProt O43186 1-299); conditions: protein: recombinant; tags: N-terminal GST; dsDNA, one strand shown
# Sequence of CRX (O43186 whole entry): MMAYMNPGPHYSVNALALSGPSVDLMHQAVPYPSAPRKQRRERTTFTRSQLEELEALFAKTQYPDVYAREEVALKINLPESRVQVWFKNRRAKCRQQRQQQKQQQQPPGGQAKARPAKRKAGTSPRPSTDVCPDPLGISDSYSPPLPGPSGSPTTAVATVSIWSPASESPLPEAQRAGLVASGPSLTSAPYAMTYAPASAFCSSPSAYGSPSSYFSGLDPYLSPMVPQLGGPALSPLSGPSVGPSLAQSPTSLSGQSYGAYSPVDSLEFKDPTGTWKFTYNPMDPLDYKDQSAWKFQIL
# Summary of the method: as §1
# ETV1 = ETV1 (Homo sapiens, UniProt P50549 1-477); conditions: protein: recombinant; tags: N-terminal GST; dsDNA, one strand shown
# Sequence of ETV1 (P50549 whole entry): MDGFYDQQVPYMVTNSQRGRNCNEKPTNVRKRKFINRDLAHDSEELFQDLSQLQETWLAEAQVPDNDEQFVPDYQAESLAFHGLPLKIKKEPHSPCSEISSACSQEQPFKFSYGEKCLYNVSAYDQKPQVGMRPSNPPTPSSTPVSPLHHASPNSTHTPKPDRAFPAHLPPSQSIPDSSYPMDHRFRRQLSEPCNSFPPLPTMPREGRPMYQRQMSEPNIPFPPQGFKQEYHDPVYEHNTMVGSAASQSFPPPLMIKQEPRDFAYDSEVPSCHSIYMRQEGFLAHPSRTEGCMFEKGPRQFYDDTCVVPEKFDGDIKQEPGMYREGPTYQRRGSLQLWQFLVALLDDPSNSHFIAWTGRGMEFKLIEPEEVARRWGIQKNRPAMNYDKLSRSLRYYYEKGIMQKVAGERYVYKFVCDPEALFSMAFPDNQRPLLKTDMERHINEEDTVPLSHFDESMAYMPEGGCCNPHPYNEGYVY
# Summary of the method: as §1
# ERF = target: T6, ERF (Homo sapiens, UniProt P50548 1-548); conditions: protein: recombinant; tags: N-terminal GST; dsDNA, one strand shown
# T6 sequence: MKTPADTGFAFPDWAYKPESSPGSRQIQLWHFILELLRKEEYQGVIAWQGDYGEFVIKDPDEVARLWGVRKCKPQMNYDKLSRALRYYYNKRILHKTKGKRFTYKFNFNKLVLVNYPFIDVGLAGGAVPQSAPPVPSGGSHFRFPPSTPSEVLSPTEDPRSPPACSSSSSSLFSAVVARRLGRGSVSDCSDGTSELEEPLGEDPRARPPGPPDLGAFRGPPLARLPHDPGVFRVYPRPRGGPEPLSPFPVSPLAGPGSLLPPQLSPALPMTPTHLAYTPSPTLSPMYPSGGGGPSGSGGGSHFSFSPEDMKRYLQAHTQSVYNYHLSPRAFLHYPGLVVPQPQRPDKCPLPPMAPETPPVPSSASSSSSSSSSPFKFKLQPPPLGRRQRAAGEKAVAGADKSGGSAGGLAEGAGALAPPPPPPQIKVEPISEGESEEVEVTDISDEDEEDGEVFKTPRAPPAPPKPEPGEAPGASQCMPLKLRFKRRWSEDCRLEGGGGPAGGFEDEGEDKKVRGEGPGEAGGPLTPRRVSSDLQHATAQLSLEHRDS
# Summary of the method: as §1
# ETV3L = target: T7, ETV3L (Homo sapiens, UniProt Q6ZN32 1-361); conditions: protein: recombinant; tags: N-terminal GST; dsDNA, one strand shown
# T7 sequence: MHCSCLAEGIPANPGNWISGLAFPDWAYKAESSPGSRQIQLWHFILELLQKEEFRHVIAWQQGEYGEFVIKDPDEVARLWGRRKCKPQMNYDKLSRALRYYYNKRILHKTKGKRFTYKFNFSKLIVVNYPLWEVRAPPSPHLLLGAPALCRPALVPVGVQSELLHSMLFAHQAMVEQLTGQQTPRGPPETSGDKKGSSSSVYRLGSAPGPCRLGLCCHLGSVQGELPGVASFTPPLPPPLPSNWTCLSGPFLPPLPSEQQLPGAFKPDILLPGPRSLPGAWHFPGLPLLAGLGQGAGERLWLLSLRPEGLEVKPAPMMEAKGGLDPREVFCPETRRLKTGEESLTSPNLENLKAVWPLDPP
# Summary of the method: as §1
# ETS2 = target: T8, ETS2 (Homo sapiens, UniProt P15036 1-469); conditions: protein: recombinant; tags: N-terminal GST; dsDNA, one strand shown
# T8 sequence: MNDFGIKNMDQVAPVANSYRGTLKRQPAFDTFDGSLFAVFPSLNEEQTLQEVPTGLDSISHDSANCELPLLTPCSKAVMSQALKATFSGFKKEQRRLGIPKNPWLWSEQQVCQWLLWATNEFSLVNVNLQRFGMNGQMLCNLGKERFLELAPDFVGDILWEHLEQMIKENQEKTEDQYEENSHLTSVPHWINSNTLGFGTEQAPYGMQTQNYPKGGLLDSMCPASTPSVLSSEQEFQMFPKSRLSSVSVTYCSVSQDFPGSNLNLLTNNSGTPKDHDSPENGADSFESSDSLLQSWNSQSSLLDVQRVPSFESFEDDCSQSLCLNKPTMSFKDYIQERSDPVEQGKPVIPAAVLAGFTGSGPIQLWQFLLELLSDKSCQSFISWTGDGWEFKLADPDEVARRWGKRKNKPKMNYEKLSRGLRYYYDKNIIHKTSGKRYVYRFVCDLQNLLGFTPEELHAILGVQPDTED
# Summary of the method: as §1
# SPDEF = target: T9, SPDEF (Homo sapiens, UniProt O95238 1-335); conditions: protein: recombinant; tags: N-terminal GST; dsDNA, one strand shown
# T9 sequence: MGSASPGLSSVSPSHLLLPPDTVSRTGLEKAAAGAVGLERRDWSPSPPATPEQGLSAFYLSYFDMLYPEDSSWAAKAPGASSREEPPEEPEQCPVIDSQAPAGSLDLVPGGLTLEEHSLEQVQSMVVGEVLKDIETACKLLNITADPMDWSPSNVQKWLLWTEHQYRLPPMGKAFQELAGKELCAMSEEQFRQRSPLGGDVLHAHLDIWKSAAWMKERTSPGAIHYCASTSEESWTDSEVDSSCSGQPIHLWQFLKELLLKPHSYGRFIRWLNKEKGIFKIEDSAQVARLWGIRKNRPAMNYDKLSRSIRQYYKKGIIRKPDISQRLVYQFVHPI
# Summary of the method: as §1
# ETV7 = target: T10, ETV7 (Homo sapiens, UniProt Q9Y603 1-341); conditions: protein: recombinant; tags: N-terminal GST; dsDNA, one strand shown
# T10 sequence: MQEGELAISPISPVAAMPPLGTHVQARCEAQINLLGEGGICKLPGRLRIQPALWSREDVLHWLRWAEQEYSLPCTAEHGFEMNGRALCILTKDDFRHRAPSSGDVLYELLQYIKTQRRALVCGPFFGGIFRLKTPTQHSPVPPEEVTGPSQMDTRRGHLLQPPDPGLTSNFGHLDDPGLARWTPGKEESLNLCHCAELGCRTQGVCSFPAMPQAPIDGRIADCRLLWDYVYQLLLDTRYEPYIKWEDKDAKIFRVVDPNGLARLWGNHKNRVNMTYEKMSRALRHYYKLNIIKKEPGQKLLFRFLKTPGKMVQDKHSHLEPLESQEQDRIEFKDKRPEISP
# Summary of the method: as §1
# ELF5 = target: T11, ELF5 (Homo sapiens, UniProt Q9UKW6-2 1-255); conditions: protein: recombinant; tags: N-terminal GST; dsDNA, one strand shown
# T11 sequence: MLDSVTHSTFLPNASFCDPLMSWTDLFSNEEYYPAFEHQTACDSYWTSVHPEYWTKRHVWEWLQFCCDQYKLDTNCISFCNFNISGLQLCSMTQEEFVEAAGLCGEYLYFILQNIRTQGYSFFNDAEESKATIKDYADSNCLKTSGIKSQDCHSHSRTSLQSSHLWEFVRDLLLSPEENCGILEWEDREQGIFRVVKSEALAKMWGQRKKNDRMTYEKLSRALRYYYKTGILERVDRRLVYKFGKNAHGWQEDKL
# Summary of the method: as §1
# ETV3 = target: T12, ETV3 (Homo sapiens, UniProt P41162-2 1-143); conditions: protein: recombinant; tags: N-terminal GST; dsDNA, one strand shown
# T12 sequence: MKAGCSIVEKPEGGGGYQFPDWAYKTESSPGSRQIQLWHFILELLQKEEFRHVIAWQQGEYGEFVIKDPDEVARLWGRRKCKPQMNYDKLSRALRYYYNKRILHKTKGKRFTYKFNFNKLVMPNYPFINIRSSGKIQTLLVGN
# Summary of the method: as §1
# ETV6 = ETV6 (Homo sapiens, UniProt P41212 1-452); conditions: protein: recombinant; tags: N-terminal GST; dsDNA, one strand shown
# Sequence of ETV6 (P41212 whole entry): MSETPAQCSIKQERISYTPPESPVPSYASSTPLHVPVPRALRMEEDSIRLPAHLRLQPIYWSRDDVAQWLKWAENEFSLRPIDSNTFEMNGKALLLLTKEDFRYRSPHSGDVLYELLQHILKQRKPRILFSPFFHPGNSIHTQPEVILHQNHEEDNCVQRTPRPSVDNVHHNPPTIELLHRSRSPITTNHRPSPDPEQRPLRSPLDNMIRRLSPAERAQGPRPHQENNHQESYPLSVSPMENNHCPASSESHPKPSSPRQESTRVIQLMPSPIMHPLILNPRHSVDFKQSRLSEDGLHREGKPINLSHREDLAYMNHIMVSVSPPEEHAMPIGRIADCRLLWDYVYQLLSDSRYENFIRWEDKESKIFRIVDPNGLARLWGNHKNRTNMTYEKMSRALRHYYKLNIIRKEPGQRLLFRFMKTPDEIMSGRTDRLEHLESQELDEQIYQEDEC
# Summary of the method: as §1
sequence,measurement,setting,value
TCGACT,binding signal,FEV,"1.42 fold enrichment (6-mer frequency, TF over GST control)"
same,binding signal,ETV5,"1.35 fold enrichment (6-mer frequency, TF over GST control)"
same,binding signal,HSF1,"1.57 fold enrichment (6-mer frequency, TF over GST control)"
same,binding signal,SPIC,"1.41 fold enrichment (6-mer frequency, TF over GST control)"
same,binding signal,ELF4,"1.51 fold enrichment (6-mer frequency, TF over GST control)"
same,binding signal,ELK4,"1.52 fold enrichment (6-mer frequency, TF over GST control)"
same,binding signal,ETV2,"1.33 fold enrichment (6-mer frequency, TF over GST control)"
same,binding signal,ELF3,"1.49 fold enrichment (6-mer frequency, TF over GST control)"
same,binding signal,CRX,"1.36 fold enrichment (6-mer frequency, TF over GST control)"
same,binding signal,ETV1,"1.38 fold enrichment (6-mer frequency, TF over GST control)"
same,binding signal,ERF,"1.34 fold enrichment (6-mer frequency, TF over GST control)"
same,binding signal,ETV3L,"1.27 fold enrichment (6-mer frequency, TF over GST control)"
same,binding signal,ETS2,"1.37 fold enrichment (6-mer frequency, TF over GST control)"
same,binding signal,SPDEF,"1.29 fold enrichment (6-mer frequency, TF over GST control)"
same,binding signal,ETV7,"1.32 fold enrichment (6-mer frequency, TF over GST control)"
same,binding signal,ELF5,"1.28 fold enrichment (6-mer frequency, TF over GST control)"
same,binding signal,ETV3,"1.4 fold enrichment (6-mer frequency, TF over GST control)"
same,binding signal,ETV6,"1.35 fold enrichment (6-mer frequency, TF over GST control)"
